Measured values taken from ChEMBL document CHEMBL3988442, “University of Dundee, Small-Polar-MMV Screening Library” (2021).
The whole screen tested about 48,000 compounds, of which about 13,000 (27%) showed an effect of 50% or more. The list shows a part of the results.

tested on: Wolbachia pipientis; test: Anti-Wolbachia Cell-Based Screen; format: functional; set-up: scale not given: in the data most compounds retested in dose-response had high values; conditions: 5 µM

Compound	Percent Effect
CN(C)[C@H]1CN(C(=O)c2ccc3sc4c(c3c2)CCNC4=O)C[C@@H]1O	13.68%
COc1ccc(N(CCC(N)=O)C(=O)CSc2ccc(F)c(F)c2)cc1	6.569%
CCOCC(O)CN1CCN(C(=O)c2cccnc2OC)CC1 (stereo not given)	-8.967%
O=C(NCc1ccccn1)[C@]12COC[C@H]1CN(Cc1ccccc1F)C2.O=C(O)C(F)(F)F.O=C(O)C(F)(F)F	103.6%
CN1CCCN(C(=O)c2cc3c(s2)CCN3C(=O)C2CC2)CC1	2.998%
O=C(c1cccc(F)c1F)N1CCn2c(nnc2C(F)(F)F)C1	-8.426%
Cl.O=S1(=O)CCC(NCCn2cncc2-c2ccc3c(c2)CCCO3)C1 (stereo not given)	81.24%
Cc1cnc(-c2nc(O)c3c(n2)CN(C(=O)C2CC2)CC3)cn1	165.3%
Cc1cc(C2CCCN(CCS(=O)(=O)c3ccccc3)C2)n[nH]1 (stereo not given)	111.9%
CCNc1ccnc(N2CCCC(CCOC)(C(=O)O)C2)n1 (stereo not given)	-0.7265%
Cc1n[nH]c(C)c1CCNC(=O)C1CCCN(CC(N)=O)C1 (stereo not given)	-16.53%
CCc1nc(CN(CC(N)=O)C(C)C)cs1	-5.873%
CNc1ccnc(N2CCCC(C(=O)c3ccccn3)C2)n1 (stereo not given)	-24.75%
CN(c1ccc(-c2nc(C3CC3)no2)cn1)C1CCOCC1	5.539%
CNc1cc2c(nn1)CCN(C(=O)c1ccc(-n3nccc3C)cc1)C2	-6.131%
Cc1cc2ccccc2n1CCC(=O)N1CCN(C)CC1C(N)=O (stereo not given)	104.9%
O=C([C@H]1CCS(=O)(=O)[C@@H]2CN(Cc3ccc(F)cc3)C[C@H]12)N1CCCC1	-0.8548%
Cc1cnn(CC2CCCN2Cc2cc(=O)n3cc(C)ccc3n2)c1 (stereo not given)	11.19%
CCCC(=O)NC1CCCN(c2nc3ccccc3cc2CO)C1 (stereo not given)	0.5391%
OC1CCN(c2ccc(CNc3nc4ccccc4s3)cc2F)CC1	-3.16%
CCC(CC)CN1CCC(n2cc(C3CCCC3)nn2)CC1	4.235%
O=C(NC1CCCC1)N1C[C@H]2CN(c3ccncc3)C[C@@]2(C(=O)O)C1	-18.18%
COCC1CCN(CCCc2cn[nH]c2)CC1	0.277%
CN1C[C@@H]2CN(C(=O)NCc3ccccc3)CCC[C@]2(C(=O)O)C1.O=C(O)C(F)(F)F	10.95%

Compound	Percent Effect
CC(=O)c1cccc(CN2CC(Oc3ccccc3C)C2)c1	6.758%
O=C(COc1coc(CN2CCCCC2)cc1=O)Nc1ccc(Cl)cc1	-2.562%
COc1ccc(CC(=O)N2CC[C@@H]3NC(=O)CC[C@@H]32)cc1	-10.22%
Cc1cnc(CN2CCC(N(C)Cc3noc(C4CC4)n3)C2)o1 (stereo not given)	113%
Cc1nn(C)c(C)c1C1CCCN1Cc1nc2ccccc2c(=O)[nH]1 (stereo not given)	97.01%
Cc1ccc(CN(Cc2ccccn2)C2CC(C)(C)NC(C)(C)C2)s1.O=C(O)CC(O)(CC(=O)O)C(=O)O	-1.083%
O=S(=O)(NCCC(O)c1cccs1)c1c(F)cccc1F (stereo not given)	0.3394%
CC(C)c1nn(C)c(N(C)C)c1CNCCC(=O)N(C)C.Cl	-2.081%
CN1CC2(CCN(Cc3cccc(C#N)c3)CC2)CC1=O	2.767%
O=C(COC1CCCC1)N1C[C@@H]2CN(Cc3ccoc3)CCO[C@@H]2C1.O=C(O)C(F)(F)F	-10.48%
COc1cccc(CC(=O)NCC(Cc2ccc(F)cc2)C(N)=O)c1 (stereo not given)	112.8%
CSc1nc2cc(C)n(CC(N)=O)c2c(=O)n1CC(C)C	0.2317%
CN1CCN(C(=O)c2cccc(CN3CCOCC3)c2)CC1	132.9%
CC(C)NC(=O)c1sc2ccccc2c1[C@H]1CC[C@H](CN)CC1.Cl	141.4%
Cc1ccccc1N1CC(C)N(C(=O)CCn2cccn2)CC1=O (stereo not given)	17.53%
Cc1csc(C2(NCc3ccc(OCC(F)F)cc3)CCCC2)n1	-12.46%
CCOc1ccnc(N2CCCN(c3nc(CC)ns3)CC2)n1	2.862%
COc1ccc(NC(=O)NCC(O)c2ccc(F)cc2F)c(OC)c1 (stereo not given)	9.274%
NC(=O)N1CCCN(C2CCc3ccc(F)cc32)CC1 (stereo not given)	-19.72%
Cc1nc(C)n(C2CCCN(C(=O)c3cnc[nH]3)C2)n1 (stereo not given)	5.274%
CCc1nncn1CCNC(=O)Nc1ccc(OC)c(C)c1	-6.777%
CN1CC(C)(C)CN(C(=O)CCc2ccccc2)CC1=O	83.23%
CCN(CC)Cc1nc(Cc2cccc(C(F)(F)F)c2)no1	107.6%
Cc1cccc(CNC(Cc2ccsc2)c2nc(C)c(C)s2)n1.Cl (stereo not given)	125.8%

Compound	Percent Effect
Cc1occc1C(=O)NCc1ccc(N2CCCC(C(N)=O)C2)cc1 (stereo not given)	-5.63%
CN(C)C[C@H]1C[C@@H]2CN(C(=O)c3ccno3)C[C@@H]2O1.O=C(O)C(F)(F)F	-9.995%
CC(=O)NCCC(=O)Nc1sccc1C(=O)C(C)(C)C	21.69%
COc1ccccc1CCc1nc(CC2CCN(C)CC2)no1	0.6251%
O=C1CN(C(=O)c2cc(Cl)ccc2F)c2ccccc2N1	1.511%
CCc1nc(C2CCCN2C(=O)c2ccoc2C)no1 (stereo not given)	-2.017%
CC(=O)NC1CCCN(c2nc3ccccc3cc2CO)C1 (stereo not given)	8.297%
CCC(CN1CCCCC1)NC(=O)C1(c2ccc(F)cc2)CC1.O=C(O)CC(O)(CC(=O)O)C(=O)O (stereo not given)	147.4%
C[C@@H]1CN(C2(C(=O)N3CCOCC3)Cc3ccccc3C2)C[C@H](C)O1	-3.118%
COCCCN(Cc1cnc(-c2ccccn2)nc1)C1CCN(C)CC1	120.4%
COCC(=O)Nc1cnc(N2CCOCC2)nc1	-9.684%
CN(C)[C@@H]1CCN(S(=O)(=O)C2CC2)[C@H]1Cc1ccccc1.O=C(O)C(F)(F)F	106%
CCn1ncnc1C(C)NC(=O)COc1ccc(Cl)cc1Cl (stereo not given)	-23.74%
Cc1cc(F)ccc1S(=O)(=O)NCc1cccc(C(=O)N2CCCC2)c1	0.7357%
Cc1cc(-c2cc(N)c(=O)n(CC(=O)NC3CCCC3)n2)c(C)o1	122.3%
O=C(CCc1ccco1)N1CCCN(Cc2cscn2)CC1	110.3%
Cn1cnc2c1C(COCc1cccnc1)N(Cc1nccs1)CC2.O=C(O)C(F)(F)F.O=C(O)C(F)(F)F.O=C(O)C(F)(F)F (stereo not given)	0.7375%
CC(C)NC(=O)C1CCC2(CCN(Cc3cnn(C)c3)CC2)C1.O=C(O)C(F)(F)F (stereo not given)	-6.614%
O=C1NCC2(CCCN(Cc3ccccc3F)C2)Oc2ccccc21 (stereo not given)	-7.876%
Cc1cc(C)c2c(N3CCN(C(=O)N4CCOCC4)CC3)ncnc2n1	86.86%
CNC(=O)Cc1noc(-c2cc3c(s2)CCCC3)n1	9.229%
Cc1cc(C)n(CC2CN(CC(=O)NC3CCCCC3)CCO2)n1 (stereo not given)	116.8%
Cn1c(NCCC(=O)N2CCCC2)c(C#N)c(=O)n(C)c1=O	17.52%
N#Cc1ccc(SCCC(=O)O)cc1	-2.439%

Compound	Percent Effect
c1nc2n(n1)CC(NCc1csc(-c3ccsc3)n1)CC2 (stereo not given)	-11.03%
Cc1nc(S(=O)(=O)N2CCc3[nH]nc(CCC(C)C)c3C2)cn1C	14.04%
CCn1ccnc1CN1CCN(C(C)C(=O)N2CCCCCC2)CC1 (stereo not given)	83.63%
COc1ccc(CC(=O)N2CCCC2Cn2cc(C)cn2)c(OC)c1 (stereo not given)	126.4%
N#Cc1cccc(S(=O)(=O)N2CC(CC(=O)O)c3ccccc32)c1 (stereo not given)	-2.78%
O=C(C1CCOCC1)N1C[C@@H]2[C@@H](C1)OCC(=O)N2Cc1ccncc1.O=C(O)C(F)(F)F	-1.521%
CS(=O)(=O)Cc1ccc(Cl)cc1NCc1ccccc1F	-2.816%
O=C(NCc1ccco1)N1CCCCC1c1nc(C2CC2)no1 (stereo not given)	74.85%
COCc1ccccc1C(=O)N1CCC(CNC(=O)OC(C)(C)C)C1 (stereo not given)	-8.221%
Cc1nc2ccccc2nc1CN1CCn2nc(CCC(=O)O)cc2C1	11.39%
COC(=O)CCCn1ccnc1-c1ccccc1	2.023%
c1ccc(-c2nc(CCNc3nnc(C4CCC4)o3)no2)cc1	-25.81%
Cc1nc(N)cc(NCc2csc(N(C)C)n2)n1	-17.8%
Cc1nc(C2CCCN(C(=O)c3cnn(C4CCCCC4)c3)C2)no1 (stereo not given)	101.3%
CC(c1ccon1)N(C)S(=O)(=O)NCc1ccccc1 (stereo not given)	110%
Cc1ccccc1C(O)CNS(=O)(=O)Cc1cccc(C#N)c1 (stereo not given)	1.082%
CCCc1nc(C)c(C(=O)NCCN2CCOCC2)s1	118.3%
CCn1ccnc1CN1CCN(c2nccc(OC)n2)CC1C (stereo not given)	-24.68%
Cn1cc(CN2C[C@@H]3CCCO[C@@H]3[C@H](N3CCCC3=O)C2)cn1.O=C(O)C(F)(F)F	-11.94%
O=C(NCC1(O)CCOc2ccccc21)Nc1ccc2c(c1)OCO2 (stereo not given)	5.05%
CC(C)C(NC(=O)c1ccc(Cl)cc1Cl)C(=O)Nc1cnn(C)c1 (stereo not given)	12.86%
NCc1cc(NCC(c2ccccn2)N2CCOCC2)ncn1 (stereo not given)	-3.716%
Cc1ccc(N(CC(=O)NCc2nnc3n2CCC3)S(C)(=O)=O)cc1	-5.606%
